About 83,000 compounds went through this panel and 20% of them were active in at least one assay; those are over-represented in the sample as a whole.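 Note: values are percent growth. 100 is the growth of untreated cells, values between 100 and 0 indicate rising inhibition; between -100 and 0 indicates cell death.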 Values without a mark were called inactive. Active and inactive are the calls of the source. The calls were made as follows: active = growth percent below 10; inactive = the rest.

What all share (experiment): NCI-60 one-dose screen, 48 h (100 = growth as untreated, 0 = no growth, -100 = all killed)
What all share (settings): 10 µM unless noted

The subject of test [1] is NCI-H23 lung.
Test [2] has as its system NCI-H226 lung.
The subject of test [3] is NCI-H322M lung.
Test [4] deals with HOP-62 NSCLC.
Test [5] concerns NCI-H460 lung.
Test [6] relates to HOP-92 NSCLC.
In test [7] the test system is NCI-H522 lung.
Test [8] has as its system A549/ATCC NSCLC.
The subject of test [9] is 786-0 renal.
The test system of test [10] is COLO 205 colon.

With `COc1ccc(C2NC(=O)C(C#N)c3c2sc2c(F)cccc32)cc1` (stereo not given), the growth in test [1] was 76.3%; in test [2], 60.3%; in [3] it was 65.3%; in test [4] it was 46.4%; in test [5], 28.6%; in [6], 54.2%. The growth in test [7] is 20.1%; in [8], 42.6%; in test [9], 71%; in test [10] it was 91.6%.

As for `O=C(Nc1cccc2cccnc12)c1cc(C(=O)c2ccc(Cl)cc2)n2ccc(-c3ccncc3)cc12`, the growth was 102% in [1]; 91% in test [2]; 95.7% in [3]; 88.3% in [4]; 98% in test [5]; 83.9% in test [6]. The growth was 88.8% in test [7], 99.1% in test [8], 103% in test [9] and 111% in test [10].

As to `COc1cc(Cl)cc(-c2nn(C(=O)NS(=O)(=O)c3ccccc3)cc2-c2ccncc2)c1`, the growth is 90.4% in [1]; 69.3% in [2]; 96% in test [3]; 68.6% in test [4]; 107% in test [5]; 47.7% in test [6]. Moreover, the growth in test [7] was 82.5%; in test [8] it was 78.5%; in test [9], 70.9%; in [10] it was 69.7%.

Turning to `CCCCOC(=O)c1cccc([N+](=O)[O-])c1`, the growth in [1] is 101%; in [2], 104%; in [3] it was 106%; in test [4], 109%; in [5], 107%; in test [6], 99.8%. For the same compound, the growth in [7] is 92.7%; in test [8] it was 107%; in test [9] it was 112%; in test [10], 115%.

In the case of `CCOC(=O)c1ccc2nc(-c3c(C)nn(-c4ccccc4)c3N3CCOCC3)[nH]c2c1`, the growth is 95.2% in test [1]; 73.3% in [2]; 102% in test [3]; 85.6% in test [4]; 97% in [5]; 79.8% in test [6]. In addition, the growth in test [7] was 87.2%; in test [8], 94.5%; in test [9] it was 104%; in [10] it was 114%.

As for `c1nc(N2CCOCC2)c2[nH]ccc2n1`, the growth is 116% in test [1]; 114% in test [2]; 104% in [3]; 114% in test [4]; 104% in test [5]; 69.8% in test [6]. In addition, the growth is 102% in [7], 99.9% in test [8], 101% in test [9] and 113% in test [10].

Take `O=C(O)c1cccc(CN2CCN(c3cc4c(cc3F)c(=O)c(C(=O)O)cn4C3CC3)CC2)c1O`: the growth in test [1] was 101%; in [2] it was 106%; in test [3], 111%; in [4], 105%; in [5], 106%; in test [6], 97%. The growth was 87.1% in test [7], 99.5% in test [8], 102% in [9] and 103% in [10].

Regarding `CCOC(=O)c1cnc2ccc(Br)cc2c1Nc1cccc(S(N)(=O)=O)c1`, the growth is 93% in [1]; 88.6% in test [2]; 105% in test [3]; 97.1% in test [4]; 105% in test [5]; 91.1% in test [6]. The growth in [7] is 96.6%; in test [8] it was 101%; in [9], 105%; in test [10], 128%.

As to `CC1(C)CC[C@]2(C(=O)OC(=O)[C@]34CCC(C)(C)C[C@@H]3C3=CC[C@@H]5[C@@]6(C)CCC(=O)C(C)(C)[C@@H]6CC[C@@]5(C)[C@]3(C)CC4)CC[C@]3(C)C(=CC[C@@H]4[C@@]5(C)CCC(=O)C(C)(C)[C@@H]5CC[C@]43C)[C@H]2C1`, the growth was 58.9% [100 µM] in [1]; 68.1% [100 µM] in test [2]; 86.9% [100 µM] in test [3]; 74.7% [100 µM] in test [4]; 58.3% [100 µM] in test [5]; 45.6% [100 µM] in test [6]. Moreover, the growth was 56.2% [100 µM] in [7], 76.5% [100 µM] in [8], 64.1% [100 µM] in test [9] and 88.6% [100 µM] in test [10].

In the case of `CCCCCCCCCCCCCC[n+]1cccc(C(N)=O)c1`, the growth is 13.9% in test [1]; 13.8% in test [2]; 16.8% in test [3]; 17.1% in [4]; 14.8% in [5]; -26.8% (active) in test [6]. The growth in test [7] was -35.3% (active); in [8], 69.5%; in [9] it was -40% (active); in [10] it was -66.8% (active).

In the case of `C=CCc1nc2ccccc2s1`, the growth is 95.7% in test [1]; 101% in test [2]; 106% in test [3]; 100% in [4]; 104% in test [5]; 98.6% in test [6]. Also, the growth was 86.6% in test [7], 103% in test [8], 108% in [9] and 113% in [10].

Turning to `COc1ccc(-c2cc(-c3ccccc3)nc(SCCCCCC(=O)NO)n2)cc1`, the growth in test [1] is 61.7%; in test [2], 80.3%; in [3], 74.3%; in test [4] it was 51.5%; in test [5], 51.9%; in test [6] it was 40.5%. The growth in test [7] was 10.1%; in test [8], 59.3%; in test [9] it was 88%; in test [10], 38.1%.

For the compound `CCN=C1C=CC(=C(c2ccc(N(CC)CC)cc2)c2ccc(N(CC)CC)cc2)c2ccccc21`, the growth in test [1] is -53.5% (active); in [2], -58.3% (active); in test [3] it was -38.9% (active); in [4], -71.8% (active); in [5] it was -72% (active); in [6], -72.8% (active). Further, the growth was -65.5% (active) in test [7], -59.8% (active) in test [8], -64.3% (active) in test [9] and -90.7% (active) in [10].

Source of the values: PubChem BioAssay (NCI).
